Results reported in PubChem BioAssay (NCATS).
Records with an inconclusive call do not appear. Calls of active or inactive are those of the source. Unless noted, calls follow the shape of the dose curve; as a rule, active = well fitted curve in the direction sought with a large enough effect; inconclusive = small, poorly fitted or top-dose-only effect, or another doubt; inactive = no such curve, though single readings can be large; an effect the other way counts as inactive or inconclusive.

What was measured:
[1] = AP1 Signaling Pathway (AID 357; active = well fitted curve in either direction with a large enough effect, not every such curve was filed as active;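 also: ME-180 reporter cells stimulated with EGF at its EC50 level; % is scaled to controls: 0 for no effect and ±100 for the full control effect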); conditions: ME-180 AP-1-bla reporter, EGF-induced, beta-lactamase ratio, 5 h; at 7.69 µM (top of the series) unless noted
Outline: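 Beta-lactamase reporter under AP-1 response element, ME-180 background. Stimulus: EC50 EGF. Compound exposure 5 h, 37 °C. Detection: CCF4, 2.5 h RT, 460/530 nm. Values: AC50 from titration.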

[2] = target: Cytochrome P450 1A2 (Homo sapiens) (UniProt P05177); experiment: p450-cyp1a2 (AID 410; calls by dose curve; also: potency is read from the fitted curve at half-maximal effect;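 as to activity change, negative = inhibition: -100% = full effect of reference inhibitor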)
Sequence of Cytochrome P450 1A2 (Homo sapiens) (P05177 whole entry, looked up): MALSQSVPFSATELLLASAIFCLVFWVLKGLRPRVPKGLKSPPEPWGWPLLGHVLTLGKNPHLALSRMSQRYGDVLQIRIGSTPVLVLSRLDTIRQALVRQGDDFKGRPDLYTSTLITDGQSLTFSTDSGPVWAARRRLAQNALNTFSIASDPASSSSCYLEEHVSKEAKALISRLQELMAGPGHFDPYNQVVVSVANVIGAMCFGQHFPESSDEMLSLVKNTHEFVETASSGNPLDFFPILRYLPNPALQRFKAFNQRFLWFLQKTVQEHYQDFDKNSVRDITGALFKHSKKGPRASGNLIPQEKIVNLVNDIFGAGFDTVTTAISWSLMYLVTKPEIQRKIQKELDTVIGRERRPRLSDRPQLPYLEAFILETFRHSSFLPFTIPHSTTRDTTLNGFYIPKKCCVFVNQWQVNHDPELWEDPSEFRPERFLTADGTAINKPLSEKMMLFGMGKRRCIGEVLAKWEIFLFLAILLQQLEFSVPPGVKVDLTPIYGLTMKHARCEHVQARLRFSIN
Outline: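 20nM CYP1A2 with 100uM Luciferin-ME (at Km) in 100mM KPO4; compound preincubated 10 min, NADPH regeneration added, 60 min at room temperature. Luciferin quantified by luminescence after detection reagent; normalized to 57 uM furafylline.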

[3] = NFAT Signaling Pathway (AID 444; active = well fitted curve in either direction with a large enough effect, not every such curve was filed as active;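 also: carbachol stimulus at about its EC50 of 1 µM final; % is scaled to controls: 0 for no effect and ±100 for the full control effect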); conditions: Jurkat NFAT-bla M1, carbachol, beta-lactamase ratio, 5 h; at 7.69 µM (top of the series) unless noted
Outline: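 Jurkat cells with NFAT-driven β-lactamase reporter and co-expressed M1 receptor, stimulated with carbachol (final 1 uM, ~EC50), compound titration, 5 h at 37 °C. CCF4 loaded 1 h at RT; 460/530 nm ratio gave %activity and AC50.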

[4] = Stat Signaling Pathway (AID 446; active = well fitted curve in either direction with a large enough effect, not every such curve was filed as active;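 also: ME-180 cervical cancer cells given 40 pM IL-6 alongside compound; SIE-controlled beta-lactamase reporter measured as 460/530 nm FRET emission ratio; % is scaled to controls: 0 for no effect and ±100 for the full control effect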); conditions: ME-180 SIE beta-lactamase reporter, IL-6 stimulated, 5 h; at 7.69 µM (top of the series) unless noted
Outline: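 Reporter line: ME-180 cervical carcinoma, SIE-beta-lactamase. Treatment: compound with 40 pM IL-6, 5 hrs, 37 C, in low-serum OPTI-MEM with 10 mM HEPES pH 7.3. Detection: 460/530 nm fluorescence.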

[5] = target: Glucocorticoid receptor (Homo sapiens) (UniProt P04150); experiment: GR-GFP Redistribution (AID 450;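 active = compounds whose dose series gives a full or clear partial fitted curve of increased nuclear translocation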; also: potency is read from the fitted curve at half-maximal effect); conditions: U2OS GR-GFP nuclear translocation, laser cytometry, 2 h
Sequence of Glucocorticoid receptor (Homo sapiens) (P04150 whole entry, looked up, the tested form may be a part): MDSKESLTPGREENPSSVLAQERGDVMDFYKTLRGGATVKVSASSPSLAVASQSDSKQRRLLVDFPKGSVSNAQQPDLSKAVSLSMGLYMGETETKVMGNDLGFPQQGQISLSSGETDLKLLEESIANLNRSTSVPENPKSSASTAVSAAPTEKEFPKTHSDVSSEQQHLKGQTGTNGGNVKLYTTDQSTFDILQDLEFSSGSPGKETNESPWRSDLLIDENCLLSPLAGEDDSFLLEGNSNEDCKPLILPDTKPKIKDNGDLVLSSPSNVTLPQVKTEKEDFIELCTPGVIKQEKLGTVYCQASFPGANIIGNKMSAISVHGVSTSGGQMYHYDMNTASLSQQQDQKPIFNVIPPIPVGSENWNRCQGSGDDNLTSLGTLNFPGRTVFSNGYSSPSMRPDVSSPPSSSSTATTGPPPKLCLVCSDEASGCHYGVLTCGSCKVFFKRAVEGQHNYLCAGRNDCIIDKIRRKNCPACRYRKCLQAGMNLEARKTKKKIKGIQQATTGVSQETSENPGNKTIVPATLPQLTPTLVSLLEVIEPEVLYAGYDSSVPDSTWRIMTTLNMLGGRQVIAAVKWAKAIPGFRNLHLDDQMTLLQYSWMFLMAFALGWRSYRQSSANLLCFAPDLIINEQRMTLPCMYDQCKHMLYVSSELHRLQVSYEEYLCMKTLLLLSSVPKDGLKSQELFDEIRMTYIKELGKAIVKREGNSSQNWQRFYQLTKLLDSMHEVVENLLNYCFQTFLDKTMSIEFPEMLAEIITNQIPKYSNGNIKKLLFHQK

[6] = target: Glucocorticoid receptor (Homo sapiens) (UniProt P04150); experiment: GR-EFC Redistribution (AID 451; calls by dose curve; also: potency is read from the fitted curve at half-maximal effect); conditions: CHO-K1 GR-EFC translocation, beta-gal luminescence, 2 h
Outline: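 CHO-K1 cells expressing nuclear EA and GR-ED fragments of b-gal; compounds titrated up to 46 uM final, 2 h at 37 C. GR nuclear translocation read as complemented b-gal luminescence after 1 h RT detection.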

[7] = target: Mitogen-activated protein kinase 10 (Mus musculus) (UniProt Q61831); experiment: JNK3 AlphaScreen Assay (AID 530; active = well fitted curve in either direction with a large enough effect, not every such curve was filed as active;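 also: kinase came from lysate of stimulated human HepG2 cells; signal reports phosphorylation of biotinylated GST-cJun 1-79 at Ser73 with 10 µM ATP; % is scaled to controls: 0 for no effect and ±100 for the full control effect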)
Outline: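 Pre-activated (IL-1β/TNFα) JNK3 in HepG2 lysates phosphorylates biotin-GST-cJun(1-79), 10 uM ATP; anti-phospho-cJun(Ser73) AlphaScreen read at room temperature, pH 7.6 Tris buffer. Compounds pre-incubated 15 min as titrations.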

[8] = target: Cytochrome P450 3A4 (Homo sapiens) (UniProt P08684); experiment: qHTS Assay for Inhibitors and Substrates of Cytochrome P450 3A4 (AID 884); also: potency is read from the fitted curve at half-maximal effect; nearly all actives have a fitted effect of over 50% in size
Sequence of Cytochrome P450 3A4 (Homo sapiens) (P08684 whole entry, looked up): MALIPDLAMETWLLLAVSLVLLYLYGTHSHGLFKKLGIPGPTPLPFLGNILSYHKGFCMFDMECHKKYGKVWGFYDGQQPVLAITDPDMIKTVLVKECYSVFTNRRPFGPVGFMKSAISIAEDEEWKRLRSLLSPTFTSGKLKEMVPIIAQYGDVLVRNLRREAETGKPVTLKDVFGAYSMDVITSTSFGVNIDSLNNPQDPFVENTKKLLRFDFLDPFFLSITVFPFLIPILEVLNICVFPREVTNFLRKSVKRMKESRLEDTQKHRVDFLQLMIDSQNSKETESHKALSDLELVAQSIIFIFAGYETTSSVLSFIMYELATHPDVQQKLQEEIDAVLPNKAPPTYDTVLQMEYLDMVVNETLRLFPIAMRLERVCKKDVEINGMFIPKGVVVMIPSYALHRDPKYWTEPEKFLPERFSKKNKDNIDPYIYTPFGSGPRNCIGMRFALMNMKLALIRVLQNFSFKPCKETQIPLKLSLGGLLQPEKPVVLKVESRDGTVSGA
Outline: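 20 nM human CYP3A4 with 25 uM Luciferin-PPXE (at KM) in 200 mM KPO4, preincubated 10 min with compound; NADPH regeneration started a 60 min RT reaction. Luciferin detected by luminescence, normalized to 57 uM ketoconazole as full inhibition.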

[9] = target: Cytochrome P450 3A4 (Homo sapiens) (UniProt P08684); experiment: qHTS Assay for Activators of Cytochrome P450 3A4 (AID 885); also: nearly all actives have a fitted effect of over 65% in size
Outline: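 Signal was normalized against complete inhibition by 57 uM ketoconazole. The reaction used 20nM CYP3A4 with 25uM Luciferin-PPXE, 10-min compound preincubation and a 60-min NADPH-supported step at RT.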

[10] = qHTS Assay for Lipid Storage Modulators (AID 1519; calls by dose curve); conditions: Drosophila S3 cells, BODIPY lipid droplet/cell ratio, laser cytometry, cells loaded with oleic acid; for activity change, negative = inhibition: at 57.5 µM (top of the series)
Outline: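 Cells seeded at 5,000 per well were treated with compounds over a concentration series and loaded with oleic acid (400 uM, as added). Lipid droplet fluorescence (488 nm excitation, 500-530 nm channel) was read by laser-scanning cytometry and normalized to 20 uM Triacsin C.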

[11] = target: Dual specificity protein kinase CLK4 (Homo sapiens) (UniProt Q9HAZ1); experiment: qHTS Assay for Inhibitors of CDC-like Kinase 4 (Kinase-Glo Assay) (AID 1770); also: nearly all actives have a fitted effect of over 65% in size; also: potency is read from the fitted curve at half-maximal effect
Sequence of Dual specificity protein kinase CLK4 (Homo sapiens) (Q9HAZ1 whole entry, looked up): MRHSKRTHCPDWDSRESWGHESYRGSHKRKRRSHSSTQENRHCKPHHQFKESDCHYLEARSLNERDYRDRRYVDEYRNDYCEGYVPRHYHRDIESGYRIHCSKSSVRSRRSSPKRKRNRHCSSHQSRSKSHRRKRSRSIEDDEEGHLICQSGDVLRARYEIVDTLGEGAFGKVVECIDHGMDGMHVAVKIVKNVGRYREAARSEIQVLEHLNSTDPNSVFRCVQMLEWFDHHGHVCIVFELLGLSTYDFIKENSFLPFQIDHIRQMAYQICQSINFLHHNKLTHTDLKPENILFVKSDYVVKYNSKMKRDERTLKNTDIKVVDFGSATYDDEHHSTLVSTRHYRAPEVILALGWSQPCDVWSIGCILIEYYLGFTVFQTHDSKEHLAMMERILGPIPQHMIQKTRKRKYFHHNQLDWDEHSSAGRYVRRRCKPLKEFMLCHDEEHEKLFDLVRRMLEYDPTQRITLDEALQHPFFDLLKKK
Outline: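 Clk4 25 nM, RS peptide 100 uM, ATP 1 uM, pH 7.5 Tris, 10 mM MgCl2, 2.5 mM DTT; 4.5 h RT; ATP depletion read by Kinase-Glo luminescence.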

[12] = target: Dual specificity protein kinase CLK4 (Homo sapiens) (UniProt Q9HAZ1); experiment: qHTS Assay for Inhibitors of CDC-like Kinase 4 (ADP-Glo Assay) (AID 1771); also: nearly all actives have a fitted effect of over 70% in size; also: potency is read from the fitted curve at half-maximal effect
Outline: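 25 nM Clk4 with 100 uM RS repeat peptide and 1 uM ATP (final) in buffer with 2 mM MgCl2, 0.5 mM EGTA, 2.5 mM DTT, 0.01% Triton X-100; 1 h at room temperature; ADP-Glo luminescence for ADP formed.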

[13] = target: Dual specificity protein kinase CLK4 (Homo sapiens) (UniProt Q9HAZ1); experiment: qHTS Assay for Inhibitors of CDC-like Kinase 4 (ADP-FP Assay) (AID 1795); also: nearly all actives have a fitted effect of over 60% in size; also: potency is read from the fitted curve at half-maximal effect
Outline: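 Kinase activity was followed as ADP output, converted from fluorescence polarization with a calibration curve. Reactions ran one hour at low ATP (1 uM) with RS peptide substrate.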

[14] = target: Ubiquitin carboxyl-terminal hydrolase 1 (Homo sapiens) (UniProt O94782); experiment: Inhibitors of USP1/UAF1: Pilot qHTS (AID 504865);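 also: rhodamine fluorescence freed from ubiquitin-rhodamine substrate followed over time; top concentration of the series differs between compounds; % is scaled to controls: 0 for no effect and ±100 for the full control effect; nearly all actives have a fitted effect of over 35% in size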
Sequence of Ubiquitin carboxyl-terminal hydrolase 1 (Homo sapiens) (O94782 whole entry, looked up): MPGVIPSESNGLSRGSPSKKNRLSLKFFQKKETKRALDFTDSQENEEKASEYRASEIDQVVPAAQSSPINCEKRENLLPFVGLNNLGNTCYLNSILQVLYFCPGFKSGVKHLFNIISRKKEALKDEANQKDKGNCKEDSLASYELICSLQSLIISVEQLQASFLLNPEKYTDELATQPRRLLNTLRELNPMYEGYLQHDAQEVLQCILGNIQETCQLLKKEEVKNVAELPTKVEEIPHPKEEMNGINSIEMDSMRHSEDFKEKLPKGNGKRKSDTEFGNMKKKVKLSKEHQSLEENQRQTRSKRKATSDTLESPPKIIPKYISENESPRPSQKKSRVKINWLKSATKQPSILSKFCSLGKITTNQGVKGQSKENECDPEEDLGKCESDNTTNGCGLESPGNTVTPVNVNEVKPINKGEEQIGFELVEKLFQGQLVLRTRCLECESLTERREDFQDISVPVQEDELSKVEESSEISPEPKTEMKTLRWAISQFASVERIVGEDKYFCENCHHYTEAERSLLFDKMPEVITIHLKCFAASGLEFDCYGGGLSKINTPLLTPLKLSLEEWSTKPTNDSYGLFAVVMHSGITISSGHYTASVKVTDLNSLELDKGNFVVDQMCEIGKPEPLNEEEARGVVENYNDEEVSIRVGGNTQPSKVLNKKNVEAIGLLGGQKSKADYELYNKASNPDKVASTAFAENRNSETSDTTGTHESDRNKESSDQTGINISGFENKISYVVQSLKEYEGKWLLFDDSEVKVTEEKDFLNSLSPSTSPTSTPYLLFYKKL
Outline: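 Enzyme-free wells gave the negative control, while test wells held 1nM USP1/UAF1 preincubated with compound for 15 min at room temperature. Ub-Rho at 150nM final started the reaction, and fluorescence at 480/540 nm was recorded kinetically.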

[15] = target: Lysosomal acid glucosylceramidase (Homo sapiens) (UniProt P04062); experiment: Glucocerebrosidase-p2 (AID 348; in the data active = potency below about 10 µM; also: potency is read from the fitted curve at half-maximal effect); conditions: purified GBA, blue fluorogenic substrate, 40 min
Sequence of Lysosomal acid glucosylceramidase (Homo sapiens) (P04062 whole entry, looked up): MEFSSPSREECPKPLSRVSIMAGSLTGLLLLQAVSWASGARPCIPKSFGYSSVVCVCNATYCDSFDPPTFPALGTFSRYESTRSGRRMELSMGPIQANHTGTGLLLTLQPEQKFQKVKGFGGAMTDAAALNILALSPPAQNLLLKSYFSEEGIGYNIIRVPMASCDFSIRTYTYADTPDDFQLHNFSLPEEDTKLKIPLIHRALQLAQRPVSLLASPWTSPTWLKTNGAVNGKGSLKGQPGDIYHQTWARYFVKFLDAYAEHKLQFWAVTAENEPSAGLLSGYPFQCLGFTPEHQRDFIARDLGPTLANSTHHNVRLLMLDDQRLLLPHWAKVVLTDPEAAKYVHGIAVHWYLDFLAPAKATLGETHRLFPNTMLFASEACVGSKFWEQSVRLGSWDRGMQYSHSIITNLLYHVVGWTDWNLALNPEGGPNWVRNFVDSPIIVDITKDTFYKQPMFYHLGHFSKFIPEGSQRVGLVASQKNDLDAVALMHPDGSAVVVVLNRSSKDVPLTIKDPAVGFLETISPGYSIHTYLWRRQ
Outline: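 Compounds titrated from 0.6 nM upwards against 0.2 nM enzyme in pH 5.9 citric acid/KH2PO4, taurocholate, tween-20; blue fluorogenic substrate 80 uM, 40 min room temperature, stopped and read Ex 365/Em 440 for AC50.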

[16] = target: 3',5'-cyclic-AMP phosphodiesterase 4B (Homo sapiens) (UniProt Q07343); experiment: qHTS Assay for Inhibitors of PDE-IV (AID 607; active = well fitted activation curve with a large enough effect in the main read-out, with a control signal flat, not every such curve was filed as active; also: % of control where 0% means no effect)
Sequence of 3',5'-cyclic-AMP phosphodiesterase 4B (Homo sapiens) (Q07343 whole entry, looked up): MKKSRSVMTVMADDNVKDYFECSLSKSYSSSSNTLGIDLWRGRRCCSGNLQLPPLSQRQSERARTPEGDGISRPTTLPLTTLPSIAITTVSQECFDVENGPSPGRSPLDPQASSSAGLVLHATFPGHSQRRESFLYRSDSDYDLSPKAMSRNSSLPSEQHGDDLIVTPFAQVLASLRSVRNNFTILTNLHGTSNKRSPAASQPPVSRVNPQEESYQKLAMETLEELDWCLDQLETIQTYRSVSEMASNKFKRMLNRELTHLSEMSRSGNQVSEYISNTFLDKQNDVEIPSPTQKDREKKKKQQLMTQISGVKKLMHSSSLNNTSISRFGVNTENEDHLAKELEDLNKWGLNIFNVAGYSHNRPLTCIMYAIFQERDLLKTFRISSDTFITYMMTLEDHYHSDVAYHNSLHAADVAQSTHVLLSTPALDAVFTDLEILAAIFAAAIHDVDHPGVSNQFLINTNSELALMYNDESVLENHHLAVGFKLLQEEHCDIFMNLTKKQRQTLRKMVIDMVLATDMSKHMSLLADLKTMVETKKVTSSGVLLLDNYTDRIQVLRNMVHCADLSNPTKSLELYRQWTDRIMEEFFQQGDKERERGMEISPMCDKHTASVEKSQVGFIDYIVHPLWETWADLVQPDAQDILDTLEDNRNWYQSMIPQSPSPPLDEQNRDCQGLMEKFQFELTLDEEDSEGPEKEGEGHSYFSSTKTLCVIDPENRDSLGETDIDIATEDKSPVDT
Outline: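 Cell-based read-out of cAMP via a modified cyclic nucleotide-gated channel and membrane potential dye (535/590 nm) in HEK293 cells expressing PDE4 endogenously. Compounds tested up to 22.9 uM final; 100 uM RO 20-1724 reference.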

[17] = qHTS Assay for Identification of Small Molecule Agonists for Hypoxia Response Element Signaling Pathway (AID 914; active = well fitted activation curve with a large enough effect in the signal ratio, with a control signal flat, not every such curve was filed as active; the % refers to the signal ratio; also: potency is read from the fitted curve at half-maximal effect; as to activation: % of control where 0% means no effect); conditions: ME-180 (cervical carcinoma) HRE-bla reporter, beta-lactamase ratio, CoCl2, 17 h; activation: stronger effect = higher value
Outline: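 HRE-bla ME-180 cells with beta-lactamase reporter under hypoxia response element, compounds with EC50 CoCl2 for 17 hours at 37 C. CCF4 substrate, 460nm/530nm emission ratio gave %Activity; AC50 from titration series.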

[18] = measured here: cell count channel max response
[19] = measured here: lipid channel max response

COc1ccc(CNc2ccnc(-c3ccccc3CN(C)C)n2)c(OC)c1
active: Potency [2] 15.8 µM | Potency [8] 5.01 µM
28.6%: max response [10, 19]
inactive: activity change, negative = inhibition [1] 5.22% | activity change, negative = inhibition [3] -25.3% | activity, negative = inhibition [4] 9.04% | Potency [5] > 46 µM | Potency [6] > 46 µM | Potency [7] | Potency [9] | activity change, negative = inhibition [10] 3.1% | Potency [11] | Potency [12] | Potency [13] | Potency [14]
26.9%: max response [10, 18]

CN(C)Cc1ccccc1-c1cc(NCc2ccccc2)ncn1
6.7%: max response [10, 18]
inactive: Potency [15] > 11.4 µM | activity change, negative = inhibition [1] -0.0154% | Potency [2] | activity, negative = inhibition [4] 12.3% | Potency [5] > 46 µM | Potency [6] > 46 µM | Potency [7] | activity change, negative = inhibition [10] 4.72% | Potency [11] | Potency [12] | Potency [13] | Potency [14]
9.63%: max response [10, 19]

FC(F)(F)c1ccccc1-c1cncnc1NCCN1CCOCC1
inactive: Potency [15] > 11.4 µM | activity, negative = inhibition [4] -11.6% | Potency [5] > 46 µM | Potency [6] > 46 µM | Potency [7] | Potency [16] | Potency [9] | activity change, negative = inhibition [10] -3.84% | Potency [11] | Potency [12] | Potency [13] | Potency [14]
15.3%: max response [10, 18]
13.3%: max response [10, 19]
active: Potency [2] 2.51 µM | Potency [8] 0.794 µM | Potency [17] 2.51 µM

CN1CCN(c2ncncc2-c2ccccc2Cl)CC1
active: Potency [2] 2.51 µM | Potency [8] 1.58 µM
inactive: Potency [15] > 11.4 µM | activity change, negative = inhibition [1] -12.3% | activity, negative = inhibition [4] -1.1% | Potency [5] > 46 µM | Potency [6] > 46 µM | Potency [7] | Potency [16] | Potency [9] | activation [17] 4.87% | activity change, negative = inhibition [10] -1.74% | Potency [11] | Potency [12] | Potency [13] | Potency [14]
3.53%: max response [10, 19]
8.31%: max response [10, 18]

COCCn1c(=O)c(-c2ccc(Cl)cc2)nc2cnc(N3CCNCC3)nc21
21.3%: max response [10, 19]
20.2%: max response [10, 18]
inactive: Potency [15] > 11.4 µM | Potency [5] > 9.22 µM | Potency [6] > 46 µM | Potency [7] | Potency [16] | activity change, negative = inhibition [10] 5.4% | Potency [11] | Potency [12] | Potency [13] | Potency [14]

COc1cccc(Nc2ncc3nc(C)c(=O)n(-c4ccccc4)c3n2)c1
active: Potency [2] 5.01 µM | Potency [11] 10 µM | Potency [12] 12.6 µM | Potency [13] 1.58 µM
-3.12%: max response [10, 18]
-13.9%: max response [10, 19]
inactive: Potency [15] > 11.4 µM | activity change, negative = inhibition [3] 11.1% | activity, negative = inhibition [4] -20.1% | Potency [5] > 9.22 µM | Potency [6] > 46 µM | Potency [7] | Potency [16] | Potency [9] | activity change, negative = inhibition [10] -6.79% | Potency [14]

COCCn1c(=O)c(-c2ccc(OC)cc2)nc2cnc(N3CCN(C)CC3)nc21
21%: max response [10, 19]
16%: max response [10, 18]
inactive: Potency [15] > 11.4 µM | activity change, negative = inhibition [1] 29.4% | Potency [5] > 9.22 µM | Potency [6] > 46 µM | Potency [7] | Potency [16] | activity change, negative = inhibition [10] 6% | Potency [11] | Potency [12] | Potency [13] | Potency [14]
active: Potency [17] 3.16 µM

COc1cccc(Cn2c(=O)c(-c3ccccc3)nc3cnc(N4CCN(C)CC4)nc32)c1
active: Potency [17] 3.16 µM
inactive: Potency [15] > 11.4 µM | Potency [2] | Potency [5] > 9.22 µM | Potency [6] > 46 µM | Potency [16] | Potency [9] | activity change, negative = inhibition [10] -6.14% | Potency [11] | Potency [12] | Potency [13] | Potency [14]
6.94%: max response [10, 18]
-0.577%: max response [10, 19]

COc1ccc(Oc2ncc3nc(-c4ccc(Cl)cc4)c(=O)n(C4CC4)c3n2)cc1
5.63%: max response [10, 19]
inactive: Potency [15] > 11.4 µM | activity change, negative = inhibition [1] -19.7% | activity change, negative = inhibition [3] 2.73% | activity, negative = inhibition [4] -1.97% | Potency [5] > 9.22 µM | Potency [6] > 46 µM | Potency [7] | activity change, negative = inhibition [10] 4.67% | Potency [11] | Potency [12] | Potency [13] | Potency [14]
-1.25%: max response [10, 18]

COc1ccc(-c2nc3cnc(N4CCN(C)CC4)nc3n(C3CC3)c2=O)cc1
2.3%: max response [10, 18]
3.44%: max response [10, 19]
active: Potency [2] 20 µM
inactive: activity change, negative = inhibition [1] -5.97% | activity change, negative = inhibition [3] -2.54% | activity, negative = inhibition [4] -7.93% | Potency [5] > 9.22 µM | Potency [6] > 46 µM | Potency [7] | Potency [16] | activity change, negative = inhibition [10] 2.69% | Potency [11] | Potency [12] | Potency [13] | Potency [14]

N#CCCn1c(=O)c(-c2ccc(F)cc2)nc2cnc(OCc3ccccc3)nc21
0.762%: max response [10, 18]
-3.12%: max response [10, 19]
active: Potency [2] 1.58 µM
inactive: Potency [15] > 11.4 µM | activity change, negative = inhibition [3] -4.49% | activity, negative = inhibition [4] -20.1% | Potency [5] > 9.22 µM | Potency [6] > 46 µM | Potency [7] | Potency [16] | Potency [9] | activity change, negative = inhibition [10] -1.54% | Potency [11] | Potency [12] | Potency [13] | Potency [14]
